Assay outcomes as filed in PubChem BioAssay.
Pf growth 48h – inhibits P. falciparum growth in the first generation, 48 h | P. falciparum luciferase growth in erythrocytes, 48 h | Potency, µM (doses to about 28.7 µM), most hits filed as inhibitors | 310,000 compounds, 5.9% hits; active = well fitted inhibition curve with a large enough effect; inconclusive = small, poorly fitted or top-dose-only effect, or another doubt; inactive = no such curve, though single readings can be large or run the other way
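Read-out is firefly luciferase luminescence from an integrated reporter in P. falciparum, so falling signal marks reduced parasite growth. Infected erythrocytes were at 2% hematocrit and 0.1% parasitemia (final) in Albumax-supplemented RPMI 1640.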
Shiga toxin inh – inhibitors of Shiga toxin in Vero cells | 290,000 compounds, 9.2% hits | Vero cells, Shiga toxin protein synthesis inhibition reporter | inhibition, % at 38.7 µM; in the data active = inhibition mostly above about 28%, no sharp cut-off; inactive = mostly below about 43%
SARS PLP yeast – blocks SARS-CoV papain-like protease in a yeast assay; 330,000 compounds, 0.19% hits; Potency, µM (series often up to 32.9 µM), hits mostly activators; S. cerevisiae expressing SARS-CoV PLpro, growth rescue; AID 485353; note: nearly all actives have a fitted effect of over 55% in size
Pf growth 96h – P. falciparum growth inhibition at 96 hours; P. falciparum luciferase reporter growth, 96 h; Potency, µM (series often up to 28.7 µM), most hits filed as inhibitors; 320,000 compounds, 6.9% hits; active = well fitted inhibition curve with a large enough effect; inconclusive = small, poorly fitted or top-dose-only effect, or another doubt; inactive = no such curve, though single readings can be large or run the other way
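Two parasite generations (96 h, 37 C, 5% CO2) of compound exposure in infected erythrocytes (0.05% parasitemia, 2% hematocrit). Luciferase-reporter P. falciparum; decreased luminescence indicates inhibited growth, aimed at apicoplast-acting delayed death.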
NS1 function inh – influenza NS1 inhibition | Potency, µM (titrated, usually from 46.1 µM) | 270,000 compounds, 0.4% hits | AID 2326; note: actives are rising curves; nearly all actives have a fitted effect of over 50% in size
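Growth recovery, yeast-based: influenza A NS1 expressed in S. cerevisiae causes slow growth, and suppressors are detected by OD600. The parent strain without NS1 is used as positive control.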
CHX counter – counter-screen for Shiga toxin inhibitors: cycloheximide protein synthesis inhibition; 300,000 compounds, 12% hits; cell reporter, cycloheximide protein synthesis inhibition counterscreen; max response, %; in the data active = max response mostly above about 13%, no sharp cut-off; inactive = mostly below about 14%; note: read at 38.3 µM for the half of the compounds with a filed dose
Flu NS1 inh – validation of influenza NS1 protein function inhibitors; shares compounds with NS1 function inh; activity change, negative = inhibition, % at 32.9 µM; 1,400 tested, under 10 active; influenza NS1 function cell assay, 15-point titration; AID 492980
Large screens that a line does not name were inactive (follow-up assays come after a bar, where shown). In the library only some 21% were active in any assay of this set; here they are far more common. Unless noted, calls come from the whole dose curve.

COC(=O)c1c(-c2ccc(OC)c(OC)c2)csc1N	Pf growth 48h inconclusive, NS1 function inh inconclusive
CC(Sc1nnc(-c2ccc(O)cc2)o1)C(=O)Nc1cccc2ccccc12 (stereo not drawn)	none (no result: Pf growth 48h)
O=C(NCCN1C(=O)S/C(=C\c2ccc(F)cc2)C1=O)C1CCN(S(=O)(=O)c2cccs2)CC1	NS1 function inh inconclusive | Flu NS1 inh inactive
Cc1c(NC(=O)c2ccc(N3C(=O)C4C5C=CC(C5)C4C3=O)cc2)c(=O)n(-c2ccccc2)n1C (stereo not drawn)	none
COc1cc(/C=N/NC(=O)c2sc3nc(C)cc(C)c3c2N)ccc1O	Pf growth 48h inconclusive, Pf growth 96h inconclusive, NS1 function inh inconclusive | Flu NS1 inh inactive
O=C(Nc1sc2c(c1C(=O)Nc1cccc(Cl)c1)CCCC2)c1cccs1	none (no result: Pf growth 48h, SARS PLP yeast, Pf growth 96h, NS1 function inh)
COC(=O)/C=C1/SC(=NC(=O)c2cccc([N+](=O)[O-])c2)NC1=O	none
C/C=C(\C)C(=O)NCCN1C2=NC[C@@H](Cc3ccccc3)N2C[C@H]1Cc1ccc(O)cc1	none
COc1ccc(/C=C2/N=C(SC3CCOC3=O)N(c3cccc(OC)c3)C2=O)cc1 (stereo not drawn)	Pf growth 48h inconclusive, Pf growth 96h inconclusive
CCN(CC)S(=O)(=O)c1cc(NC(=O)COC(=O)c2ccc(NC(=O)CC#N)cc2)ccc1C	Pf growth 96h inconclusive (no result: NS1 function inh)
Cc1ccc(NC(=O)CNC(=O)c2ccc(Br)o2)nc1	none (no result: Shiga toxin inh, NS1 function inh, CHX counter)
Cc1ccc(/C(O)=C2/C(=O)C(=O)N(Cc3cccnc3)C2c2ccccn2)cc1 (stereo not drawn)	NS1 function inh inconclusive (no result: Pf growth 96h)
Cc1nnc(NC(=O)CSc2ncc(-c3ccccc3)[nH]2)s1	Shiga toxin inh 31, NS1 function inh 4.5µM | Flu NS1 inh inactive
CCc1ccc(NC(=O)CSc2nnc(C)c(=O)n2N)cc1	SARS PLP yeast inconclusive
Cc1ccc(C)c(NS(=O)(=O)c2ccc3c(c2)NC(=O)CO3)c1	none
CCOc1ccc(Nc2ncnc3c2cnn3Cc2ccccc2)cc1	Pf growth 48h inconclusive, Pf growth 96h inconclusive
Cc1cc(NC(=O)CSc2nc3cc4c(cc3c(=O)n2CCc2ccccc2)OCO4)no1	Pf growth 96h inconclusive, NS1 function inh 13µM, CHX counter 9.4 | Flu NS1 inh inactive
CCOc1ccccc1N1CC(C(=O)N2CCOCC2)CC1=O (stereo not drawn)	none
CC1CCc2cc(F)ccc2N1C(=O)CSc1nnc2c(n1)[nH]c1ccc(F)cc12 (stereo not drawn)	Pf growth 48h 1.04µM, Pf growth 96h inconclusive, NS1 function inh inconclusive | Flu NS1 inh inactive
CN(/N=C\c1ccc(O)c(O)c1)c1nc(-c2ccccc2)cc(-c2ccccc2)n1	Pf growth 48h 10µM, Pf growth 96h inconclusive, NS1 function inh 8.9µM | Flu NS1 inh inconclusive
COc1cccc(C(=O)O/N=C(\N)c2ccccn2)c1OC	none
CC(=O)Nc1ccc(S(=O)(=O)N[C@@H](C)C(=O)OCC(=O)NC2CCCC2)cc1	Pf growth 48h inconclusive (no result: Shiga toxin inh, NS1 function inh, CHX counter)
CCC(CO)Oc1cc(NCc2ccccc2OC)c2ncn(C(C)C)c2c1 (stereo not drawn)	none (no result: Pf growth 48h, Shiga toxin inh, Pf growth 96h, NS1 function inh, CHX counter)
CCCc1nnc(NC(=O)CCC(=O)NC2CCCC2)s1	Pf growth 96h inconclusive
Cc1ccc(S(=O)(=O)NC(=O)COc2ccc(Cl)cc2Cl)cc1	none
Cc1ccc(S(=O)(=O)N2CCC(C(N)=O)CC2)cc1[N+](=O)[O-]	none
Cc1c(C(=O)OCC(=O)N(C)Cc2ccccc2)oc2ccccc12	none (no result: Shiga toxin inh, NS1 function inh, CHX counter)
CCC(C(=O)N1CCc2ccccc2C1)n1nc(C)n2c(cc3occc32)c1=O (stereo not drawn)	Pf growth 48h inconclusive
CCCCc1n[nH]c2c1/C(=N/O)CC(c1ccccc1)C2 (stereo not drawn)	NS1 function inh inconclusive, CHX counter 27 | Flu NS1 inh inactive
Cc1cc2cc(CN(Cc3ccc4c(c3)OCO4)C(=O)c3ccco3)c(=O)[nH]c2cc1C	Pf growth 48h inconclusive, SARS PLP yeast inconclusive, Pf growth 96h inconclusive, NS1 function inh inconclusive | Flu NS1 inh inactive
Cc1cc2cc(CNC(=O)c3cccc([N+](=O)[O-])c3)ccc2[nH]1	NS1 function inh 14.1µM | Flu NS1 inh inactive
Cc1c(/C=N/NC(=O)c2ccc(O)cc2)c2ccccn2c1C(=O)c1ccc(F)cc1	Pf growth 48h 4.1µM, Pf growth 96h inconclusive, NS1 function inh 8.9µM | Flu NS1 inh inactive
CCCn1c(C)cc(C(=O)CSc2nc3ccccc3c(=O)n2Cc2ccco2)c1C	Shiga toxin inh 57.0, Pf growth 96h inconclusive, NS1 function inh 8.91µM, CHX counter 49.3 | Flu NS1 inh inactive
Cc1[nH]c(C)c(S(=O)(=O)NCc2ccc(Cl)cc2)c1C(=O)N1CCCC1	none
O=C(Nc1ccccc1N1CCN(c2ccc(F)cc2)CC1)c1ccccc1	Pf growth 48h inconclusive, NS1 function inh inconclusive (no result: Pf growth 96h) | Flu NS1 inh inactive
COc1ccccc1N1CCN(CCC(=O)Nc2ccc(F)cc2)CC1	none
COc1cccc(CN2CCC(N(CCc3ccccc3)Cc3ccccc3)CC2)c1OC	Pf growth 48h inconclusive
CC(NCc1ccc(S(N)(=O)=O)cc1)C(=O)N1c2ccccc2CC1C (stereo not drawn)	NS1 function inh 7.94µM | Flu NS1 inh inactive
CCn1nc(C(=O)Nc2nc3ccccc3[nH]2)c2ccccc2c1=O	none
Cc1ccc(N(CC(=O)NN=C2CCN(C)CC2)S(=O)(=O)c2ccccc2)c(C)c1	NS1 function inh 4.5µM | Flu NS1 inh inactive
N#Cc1nc(COc2ccc(Cl)cc2Cl)oc1N1CCN(c2ccccc2)CC1	Pf growth 96h inconclusive, NS1 function inh 11µM | Flu NS1 inh inactive
O=C(CCC(=O)N(CC(=O)NC1CCCCC1)Cc1cccs1)Nc1nccs1	NS1 function inh 6.3µM | Flu NS1 inh inactive
O=C(N/N=C/c1cc2ccccc2[nH]1)c1ccccc1Cl	NS1 function inh inconclusive, CHX counter 16 | Flu NS1 inh inactive
O=C(CSc1ccc(Cl)cc1)NC1=NN(c2ccccc2)C(=O)C1	NS1 function inh 11µM | Flu NS1 inh inactive
O=C(NCc1ccco1)c1ccc(Cl)s1	Pf growth 96h inconclusive (no result: NS1 function inh)
Cc1ccccc1NC(=O)C1CCCN(S(=O)(=O)c2cnc[nH]2)C1 (stereo not drawn)	NS1 function inh 14µM | Flu NS1 inh inactive
Cc1ccc(CNC(=O)C2CC(c3ccc(C(F)(F)F)cc3)=NO2)o1 (stereo not drawn)	none
CCN(CC(=O)Nc1ccc(NC(C)=O)cc1)C(=O)CCCc1nc2ccccc2c(=O)[nH]1	none (no result: Shiga toxin inh, NS1 function inh, CHX counter)
COc1ccc(C)cc1NC(=O)C(Sc1nnc(-c2cccs2)o1)c1ccccc1 (stereo not drawn)	Pf growth 48h inconclusive, Pf growth 96h inconclusive, NS1 function inh 11µM | Flu NS1 inh inactive
Cc1occc1C(=O)Nc1cccc(C(F)(F)F)c1	none
Cc1cc(-c2ccccc2)c2c(=O)[nH][nH]c2n1	SARS PLP yeast inconclusive, NS1 function inh 10µM | Flu NS1 inh inconclusive
